Reference: publication PMC8384837, “Expanding the binding specificity for RNA recognition by a PUF domain”

Key:
Assay in all cases: yeast three-hybrid, YBZ-1, SC-Leu-His + 0.5 mM 3-AT, 4 days
Settings in all cases: tags: N-Gal4 AD-HA kept; label: inside an RPR1-promoter hybrid RNA with tandem MS2 sites; ssRNA
[1] = biological target: PUM1 PUF domain R3-RVK (Homo sapiens, UniProt Q14671 828-1176, C935R;R936V;Q939K)
In short: (§1)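 The interaction score is the logarithmic change in variant frequency from input to selection. It uses log2, with a pseudocount of 1 for absent variants, and frequencies came from PCR-amplified, Illumina-sequenced repeat regions. The libraries were Pumilio-1 PUF domains randomized at the three base-contacting residues per repeat, co-expressed with matching RNA elements in strain YBZ-1 (LexA–MS2 coat fusion, HIS3 reporter). Plating lasted four days on SC-Leu (input) or SC-Leu-His + 0.5 mM 3-AT (selection).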

[2] = biological target: PUM1 PUF domain R3-SND (Homo sapiens, UniProt Q14671 828-1176, C935S;R936N;Q939D)
Chain of PUM1 PUF domain R3-SND (Q14671 828-1176 C935S/R936N/Q939D): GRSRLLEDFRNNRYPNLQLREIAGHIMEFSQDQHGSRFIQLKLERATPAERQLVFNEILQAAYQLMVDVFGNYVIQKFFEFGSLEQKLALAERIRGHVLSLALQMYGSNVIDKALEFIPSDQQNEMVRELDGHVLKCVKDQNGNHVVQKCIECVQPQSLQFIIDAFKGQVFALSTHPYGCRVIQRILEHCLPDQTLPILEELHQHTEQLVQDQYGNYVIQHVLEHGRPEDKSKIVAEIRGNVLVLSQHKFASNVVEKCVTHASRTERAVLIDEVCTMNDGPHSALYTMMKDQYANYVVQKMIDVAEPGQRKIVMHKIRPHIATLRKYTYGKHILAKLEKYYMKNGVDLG
In short: as §1

[3] = biological target: PUM1 PUF domain R5-KAV (Homo sapiens, UniProt Q14671 828-1176, C1007K;R1008A;Q1011V)
Chain of PUM1 PUF domain R5-KAV (Q14671 828-1176 C1007K/R1008A/Q1011V): as the sequence (Q14671 828-1176 C935S/R936N/Q939D) above, with S108C, N109R, D112Q, C180K, R181A, Q184V counted along it
In short: as §1

[4] = biological target: PUM1 PUF domain R3-MYD (Homo sapiens, UniProt Q14671 828-1176, C935M;R936Y;Q939D)
Chain of PUM1 PUF domain R3-MYD (Q14671 828-1176 C935M/R936Y/Q939D): as the sequence (Q14671 828-1176 C935S/R936N/Q939D) above, with S108M, N109Y counted along it
In short: as §1

[5] = biological target: PUM1 PUF domain R4-PYR (Homo sapiens, UniProt Q14671 828-1176, N971P;H972Y;Q975R)
Chain of PUM1 PUF domain R4-PYR (Q14671 828-1176 N971P/H972Y/Q975R): as the sequence (Q14671 828-1176 C935S/R936N/Q939D) above, with S108C, N109R, D112Q, N144P, H145Y, Q148R counted along it
In short: as §1

[6] = biological target: PUM1 PUF domain R1-TKR (Homo sapiens, UniProt Q14671 828-1176, S863T;R864K;Q867R)
Chain of PUM1 PUF domain R1-TKR (Q14671 828-1176 S863T/R864K/Q867R): as the sequence (Q14671 828-1176 C935S/R936N/Q939D) above, with S36T, R37K, Q40R, S108C, N109R, D112Q counted along it
In short: as §1

[7] = biological target: PUM1 PUF domain R3-PRQ (Homo sapiens, UniProt Q14671 828-1176, C935P)
Chain of PUM1 PUF domain R3-PRQ (Q14671 828-1176 C935P): as the sequence (Q14671 828-1176 C935S/R936N/Q939D) above, with S108P, N109R, D112Q counted along it
In short: as §1

[8] = biological target: PUM1 PUF domain R8-VFR (Homo sapiens, UniProt Q14671 828-1176, N1122V;Y1123F;Q1126R)
Chain of PUM1 PUF domain R8-VFR (Q14671 828-1176 N1122V/Y1123F/Q1126R): as the sequence (Q14671 828-1176 C935S/R936N/Q939D) above, with S108C, N109R, D112Q, N295V, Y296F, Q299R counted along it
In short: as §1

[9] = biological target: PUM1 PUF domain R8-LFW (Homo sapiens, UniProt Q14671 828-1176, N1122L;Y1123F;Q1126W)
Chain of PUM1 PUF domain R8-LFW (Q14671 828-1176 N1122L/Y1123F/Q1126W): as the sequence (Q14671 828-1176 C935S/R936N/Q939D) above, with S108C, N109R, D112Q, N295L, Y296F, Q299W counted along it
In short: as §1

[10] = biological target: PUM1 PUF domain R1-TRK (Homo sapiens, UniProt Q14671 828-1176, S863T;Q867K)
Chain of PUM1 PUF domain R1-TRK (Q14671 828-1176 S863T/Q867K): as the sequence (Q14671 828-1176 C935S/R936N/Q939D) above, with S36T, Q40K, S108C, N109R, D112Q counted along it
In short: as §1

Chain of PUM1 PUF domain R3-RVK (Q14671 828-1176 C935R/R936V/Q939K): as the sequence (Q14671 828-1176 C935S/R936N/Q939D) above, with S108R, N109V, D112K counted along it

GGCUAGAACUAGUGGAUCCCCCGGCGCCCGGCGGCUCGAGCCCGGGUAAGUGUAAGUAGUCUGCAUGCCGCCGGGCGCCAUGCCUGCAGGUCGACUCUAGAAAACAUG
binding signal [1]: 2.53 log2 enrichment (interaction score)
binding signal [2]: 5.25 log2 enrichment (interaction score)

GGCUAGAACUAGUGGAUCCCCCGGCGCCCGGCGGCUCGAGCCCGGGUAAGUGUCAAUAGUCUGCAUGCCGCCGGGCGCCAUGCCUGCAGGUCGACUCUAGAAAACAUG
binding signal [3]: 4 log2 enrichment (interaction score)

GGCUAGAACUAGUGGAUCCCCCGGCGCCCGGCGGCUCGAGCCCGGGUAAGUGUAAUUAGUCUGCAUGCCGCCGGGCGCCAUGCCUGCAGGUCGACUCUAGAAAACAUG
binding signal [1]: 5.35 log2 enrichment (interaction score)
binding signal [4]: 2.42 log2 enrichment (interaction score)

GGCUAGAACUAGUGGAUCCCCCGGCGCCCGGCGGCUCGAGCCCGGGUAAGUGUACAUAGUCUGCAUGCCGCCGGGCGCCAUGCCUGCAGGUCGACUCUAGAAAACAUG
binding signal [5]: 5.23 log2 enrichment (interaction score)

GGCUAGAACUAGUGGAUCCCCCGGCGCCCGGCGGCUCGAGCCCGGGUAAGUGUAAAUCGUCUGCAUGCCGCCGGGCGCCAUGCCUGCAGGUCGACUCUAGAAAACAUG
binding signal [6]: 6.21 log2 enrichment (interaction score)

GGCUAGAACUAGUGGAUCCCCCGGCGCCCGGCGGCUCGAGCCCGGGUAAGUGUAAAUAGUCUGCAUGCCGCCGGGCGCCAUGCCUGCAGGUCGACUCUAGAAAACAUG
binding signal [1]: 2.2 log2 enrichment (interaction score)
binding signal [7]: 4.52 log2 enrichment (interaction score)
binding signal [8]: 3.9 log2 enrichment (interaction score)
binding signal [9]: 2.5 log2 enrichment (interaction score)

GGCUAGAACUAGUGGAUCCCCCGGCGCCCGGCGGCUCGAGCCCGGGUAAGCGUAAAUAGUCUGCAUGCCGCCGGGCGCCAUGCCUGCAGGUCGACUCUAGAAAACAUG
binding signal [8]: 4.1 log2 enrichment (interaction score)
binding signal [9]: 2.4 log2 enrichment (interaction score)

GGCUAGAACUAGUGGAUCCCCCGGCGCCCGGCGGCUCGAGCCCGGGUAAGUGUAUAUAGUCUGCAUGCCGCCGGGCGCCAUGCCUGCAGGUCGACUCUAGAAAACAUG
binding signal [5]: 7.09 log2 enrichment (interaction score)

GGCUAGAACUAGUGGAUCCCCCGGCGCCCGGCGGCUCGAGCCCGGGUAAGUGUAAAUUGUCUGCAUGCCGCCGGGCGCCAUGCCUGCAGGUCGACUCUAGAAAACAUG
binding signal [10]: 3.04 log2 enrichment (interaction score)
binding signal [6]: 1.37 log2 enrichment (interaction score)
